# Several values for one entry are separate records, joined by “and”; a condition that tells them apart may be missing. Equal values may be shown once. Inconclusive results are not listed. Activity calls are given as the source filed them. Unless noted, calls follow the shape of the dose curve; as a rule, active = well fitted curve in the direction sought with a large enough effect; inconclusive = small, poorly fitted or top-dose-only effect, or another doubt; inactive = no such curve, though single readings can be large; an effect the other way counts as inactive or inconclusive.
# Assays:
# [1] = target: Cytochrome P450 2C9 (Homo sapiens) (UniProt P11712); assay: Cytochrome P450 family 2 subfamily C member 9 (CYP2C9) small molecule antagonists: luciferase biochemical (cell-free) qHTS assay (AID 1645842; active = well fitted curve in the direction sought with a large enough effect in the repeat runs; an effect the other way counts as inactive or inconclusive; also: nearly all actives have a fitted effect of over 55% in size; also: potency is read from the fitted curve at half-maximal effect; as to activity change, negative = inhibition: % is scaled to controls: 0 for no effect and ±100 for the full control effect)
# Method in brief: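 P450-Glo CYP2C9 system: proluciferin substrate with enzyme in mix containing 0.4% BSA, 10 min at room temperature, then NADPH regeneration solution added and incubated 1 h at 37C. Detection reagent stopped reaction; luminescence read after 20 min as RLU.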
# [2] = Primary qHTS for inhibitors of nuclear receptor binding SET domain protein 2 (NSD2) in an isogenic RCH-ACV NSD2 p.E1099K mutant (9B) (AID 1645876); also: nearly all actives have a fitted effect of over 70% in size; also: potency is read from the fitted curve at half-maximal effect
# [3] = Primary qHTS for inhibitors of nuclear receptor binding SET domain protein 2 (NSD2) in an RCH-ACV wild type WT cells (2C) (AID 1645877); also: nearly all actives have a fitted effect of over 70% in size; also: potency is read from the fitted curve at half-maximal effect
# [4] = NCATS anti-infectives library activity on HEK293 viability as a counter-qHTS vs the C. elegans viability qHTS (AID 1745854);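 also: HEK293 cells exposed to compounds for 24 hr before the viability read; % is scaled to controls: 0 for no effect and ±100 for the full control effect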
# Method in brief: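 Compound titrations (final up to 41.7 uM) were incubated with HEK293 cells for 24 hr at 37C under 5% CO2. Viable cells were quantified with CellTiter-Glo after 10 min at ambient temperature.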
# [5] = target: Catechol O-methyltransferase (Homo sapiens) (UniProt P21964); assay: Confirmatory Screen for Target Class Profiling of Small Molecule Inhibitors of Methyltransferases (AID 1745852; calls by dose curve; also: potency is read from the fitted curve at half-maximal effect; as to activity change, negative = inhibition: % is scaled to controls: 0 for no effect and ±100 for the full control effect); details: MTase-Glo luminescence, SAH detection, recombinant enzyme; measured here: COMT max response; stronger effect = lower value
# [6] = target: Guanidinoacetate N-methyltransferase (Homo sapiens) (UniProt Q14353); assay: as above; details: activity change, negative = inhibition: at 57.3 µM (top of the series) unless noted
# [7] = target: Nicotinamide N-methyltransferase (Homo sapiens) (UniProt P40261); assay: as above; details: MTase-Glo luminescence, SAH detection, recombinant enzyme; measured here: NNMT max response; stronger effect = lower value
# [8] = target: Phenylethanolamine N-methyltransferase (Homo sapiens) (UniProt P11086); assay: as above; details: MTase-Glo luminescence, SAH detection, recombinant enzyme; measured here: PNMT max response; stronger effect = lower value
# Sequence of Phenylethanolamine N-methyltransferase (Homo sapiens) (P11086 whole entry, looked up): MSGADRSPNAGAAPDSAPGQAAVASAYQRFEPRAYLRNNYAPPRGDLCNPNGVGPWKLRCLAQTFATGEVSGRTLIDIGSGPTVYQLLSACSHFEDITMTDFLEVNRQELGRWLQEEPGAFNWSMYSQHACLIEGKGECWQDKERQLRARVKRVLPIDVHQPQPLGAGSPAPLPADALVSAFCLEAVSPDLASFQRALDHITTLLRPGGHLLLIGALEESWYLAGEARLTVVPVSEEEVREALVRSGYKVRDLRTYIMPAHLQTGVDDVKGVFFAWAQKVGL
# Sequence of Nicotinamide N-methyltransferase (Homo sapiens) (P40261 whole entry, looked up): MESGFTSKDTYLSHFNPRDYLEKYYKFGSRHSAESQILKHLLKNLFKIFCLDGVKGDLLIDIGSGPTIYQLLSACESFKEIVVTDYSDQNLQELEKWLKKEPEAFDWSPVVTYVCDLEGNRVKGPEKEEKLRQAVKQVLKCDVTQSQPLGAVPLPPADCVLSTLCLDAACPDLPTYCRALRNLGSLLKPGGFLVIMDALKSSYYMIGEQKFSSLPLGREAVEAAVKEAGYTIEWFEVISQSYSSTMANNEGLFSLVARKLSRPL
# Sequence of Catechol O-methyltransferase (Homo sapiens) (P21964 whole entry, looked up): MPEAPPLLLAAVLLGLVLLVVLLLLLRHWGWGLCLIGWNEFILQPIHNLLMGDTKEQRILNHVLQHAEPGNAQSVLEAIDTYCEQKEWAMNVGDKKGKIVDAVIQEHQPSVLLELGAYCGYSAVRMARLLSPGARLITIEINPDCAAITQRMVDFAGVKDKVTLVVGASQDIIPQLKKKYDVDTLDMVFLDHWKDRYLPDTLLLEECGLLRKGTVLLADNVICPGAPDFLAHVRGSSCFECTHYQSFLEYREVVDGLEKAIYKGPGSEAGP
# Sequence of Cytochrome P450 2C9 (Homo sapiens) (P11712 whole entry, looked up): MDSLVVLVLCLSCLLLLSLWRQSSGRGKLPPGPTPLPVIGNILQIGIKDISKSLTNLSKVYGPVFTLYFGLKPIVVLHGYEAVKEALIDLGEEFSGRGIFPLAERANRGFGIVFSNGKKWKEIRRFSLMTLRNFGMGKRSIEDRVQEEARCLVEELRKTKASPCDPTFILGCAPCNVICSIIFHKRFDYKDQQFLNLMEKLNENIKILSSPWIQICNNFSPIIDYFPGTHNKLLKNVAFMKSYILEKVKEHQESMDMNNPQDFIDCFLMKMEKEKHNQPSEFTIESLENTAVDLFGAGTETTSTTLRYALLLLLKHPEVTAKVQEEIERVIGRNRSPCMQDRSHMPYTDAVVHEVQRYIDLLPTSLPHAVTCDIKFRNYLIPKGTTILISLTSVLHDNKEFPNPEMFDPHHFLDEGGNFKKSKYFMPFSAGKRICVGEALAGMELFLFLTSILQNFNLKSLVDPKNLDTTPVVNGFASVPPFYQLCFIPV
structure (smiles),measurement,setting,value
Cn1cc(-c2ccc(S(=O)(=O)n3ccc(/C=C/C(=O)Nc4ccccc4N)c3)cc2)cn1,Potency,[1],0.849 µM (active)
same,Potency,[2],649 nM (active) and 934 nM (active)
same,Potency,[3],649 nM (active) and 833 nM (active)
same,outcome,[4],inactive
C=CC(=O)Nc1ccc2ncnc(Nc3cccc(Br)c3)c2c1,Potency,[1],3.38 µM (active)
same,Potency,[2],4.68 µM (active)
same,Potency,[3],4.17 µM (active)
same,activity,[5],-59.2%
same,Potency,[6],19.2 µM (active)
same,activity,[7],-38.9%
same,activity,[8],-49.9%
COc1ccc(NC(=O)c2ccc(-c3ccc(C(=N)N)cc3C)cc2)cc1N1CCN(C)CC1,Potency,[1],inactive
same,Potency,[2],inactive
same,activity,[5],-5.44%
same,"activity change, negative = inhibition",[6],2.76%
same,activity,[7],-3.54%
same,activity,[8],-6.51%
Cc1cc(NC(=O)c2cccc(NC(=O)/C=C/CN(C)C)c2)ccc1Nc1nccc(-c2cccnc2)n1,Potency,[1],16.9 µM (active)
same,Potency,[2],4.61 µM (active)
same,Potency,[3],4.59 µM (active)
same,activity,[5],-3.09%
same,"activity change, negative = inhibition",[6],1.37%
same,activity,[7],-3.09%
same,activity,[8],-2.64%
CCC(=C(c1ccc(OCCN2CCCC2)cc1)c1ccc(OCCN2CCCC2)cc1)c1ccccc1,"activity change, negative = inhibition",[1],1.82% [at 11.5 µM] (inactive)
same,Potency,[2],3.65 µM (active)
same,Potency,[3],3.65 µM (active)
same,activity,[5],-7.7%
same,"activity change, negative = inhibition",[6],-5.33% [at 12.7 µM]
same,activity,[7],-3.61%
same,activity,[8],-4.76%
COc1cc2c(cc1OC)CN(C(=O)/C=C/c1c(-c3ccccc3)n(C)c3ncccc13)CC2,Potency,[1],0.268 µM (active)
same,Potency,[2],8.17 µM (active)
same,Potency,[3],11.5 µM (active)
same,activity,[5],-6.33%
same,"activity change, negative = inhibition",[6],-4.03%
same,activity,[7],-30.5%
same,activity,[8],-5.99%
CCCCNc1ncc(C(=O)NCc2ccc(-n3ccnc3)cc2)c(NC2CCC(O)CC2)n1 (stereo not drawn),Potency,[1],0.849 µM (active)
same,Potency,[2],5.78 µM (active)
same,Potency,[3],4.59 µM (active)
same,activity,[5],-11.6%
same,"activity change, negative = inhibition",[6],-6.08%
same,activity,[7],-47.3%
same,activity,[8],-34.7%
COc1ccc(N(C(=O)Nc2c(C)cccc2C)c2cc(Nc3ccc(N4CCN(C)CC4)cc3)ncn2)c(OC)c1,Potency,[1],13.5 µM (active)
same,Potency,[2],10.3 µM (active)
same,activity,[5],-5.96%
same,"activity change, negative = inhibition",[6],0%
same,activity,[7],-36.9%
same,activity,[8],-7.92%
C[C@H](Nc1cc2c(-c3ccc4c(c3)OCO4)noc2cn1)c1ccccc1,Potency,[1],1.69 µM (active)
same,Potency,[2],inactive
same,Potency,[3],inactive
same,activity,[5],-8.55%
same,"activity change, negative = inhibition",[6],-10.4%
same,activity,[7],-7.23%
same,activity,[8],-13.9%
CC1=C(C(=O)OC2CCCCC2)C(c2ccc([N+](=O)[O-])cc2)C2=C(CC(C)(C)CC2=O)N1 (stereo not drawn),Potency,[1],12 µM (active)
same,Potency,[2],inactive
same,Potency,[3],inactive
same,activity,[5],-30.3%
same,Potency,[6],19.2 µM (active)
same,activity,[7],-8.48%
same,activity,[8],-64.1%
c1cc(NCCc2c[nH]c3ccccc23)cc(Nc2ccncc2)c1,Potency,[1],0.674 µM (active)
same,Potency,[2],7.28 µM (active)
same,Potency,[3],3.25 µM (active)
same,activity,[5],-7.79%
same,Potency,[6],48.2 µM (active)
same,activity,[7],-26%
same,activity,[8],-13.2%
C[C@@H]1CCCN1CCc1cc2cc(-c3ccc(C#N)cc3)ccc2o1,Potency,[1],inactive
same,Potency,[3],20.5 µM (active)
CC(C)c1cc(-c2ccc(F)c3ccccc23)nc(N)n1,Potency,[1],4.25 µM (active)
same,Potency,[3],inactive
O=S1(=O)CCN(Cc2cc(NCC3CCOCC3)c3[nH]c(-c4ccccc4)cc3c2)CC1,Potency,[1],3.38 µM (active)
same,Potency,[3],10.3 µM (active)
same,activity,[5],-4.1%
same,"activity change, negative = inhibition",[6],-1.81%
same,activity,[7],-6.86%
same,activity,[8],-4.93%
CC(C)(O)c1ccc2c(c1)ncn2-c1cccc(-c2ccccc2C#N)c1,Potency,[1],2.13 µM (active)
same,activity,[5],-35.9%
same,Potency,[6],27.1 µM (active)
same,activity,[7],-41.8%
same,activity,[8],-37.6%
Fc1ccc2c(CCNCc3cccc(OCC(F)(F)C(F)F)c3)c[nH]c2c1,Potency,[1],9.52 µM (active)
same,activity,[5],-0.052%
same,"activity change, negative = inhibition",[6],0.441%
same,activity,[7],-8.62%
same,activity,[8],-13.2%
CCCC(=O)C1(c2ccccc2)CCN(C(=O)[C@@H](Cc2ccc(OC)cc2)NC(=O)[C@@H](N)Cc2cncn2C)CC1,Potency,[1],19 µM (active)
same,Potency,[3],18.3 µM (active)
Cc1cc2c(N3CCCC3)nc(N3CCCC3)nc2n1C,Potency,[1],15.1 µM (active)
same,activity,[5],-23.9%
same,Potency,[6],24.1 µM (active)
same,activity,[7],-27.1%
same,activity,[8],-17.6%
NC(N)=NC(=O)c1cnn(-c2cccc3ncccc23)c1C1CC1,Potency,[1],inactive
same,activity,[5],-9.86%
same,"activity change, negative = inhibition",[6],-8.74%
same,activity,[7],-53.6%
same,activity,[8],-5.56%
COc1nc2ccc(Br)cc2cc1[C@@H](c1ccccc1)[C@@](O)(CCN(C)C)c1cccc2ccccc12,Potency,[1],3.79 µM (active)
same,Potency,[3],14.5 µM (active)
CC[C@@H](Nc1c(Nc2cccc(C(=O)N(C)C)c2O)c(=O)c1=O)c1cc(C(C)C)co1,Potency,[1],5.35 µM (active)
same,Potency,[3],16.3 µM (active)
CCCCNc1ncc2c(-c3ccc(S(=O)(=O)N4CCOCC4)cc3)nn(C3CCC(O)CC3)c2n1 (stereo not drawn),Potency,[1],9.52 µM (active)
same,Potency,[3],1.03 µM (active)
CC(C)c1ccc(NC(=O)c2cccs2)c(-c2nc3ccccc3[nH]c2=O)c1,Potency,[1],10.7 µM (active)
same,Potency,[3],16.3 µM (active)
CN1CCN(C2=Nc3ccccc3Nc3ccc(OS(=O)(=O)C(F)(F)F)cc32)CC1,Potency,[1],10.7 µM (active)
same,Potency,[3],16.3 µM (active)
CCCc1cc2c(N3CCN(C4=NCC(C)(C)S4)CC3)ncnc2s1,Potency,[1],inactive
same,activity,[5],-3.43%
same,"activity change, negative = inhibition",[6],1.29%
same,activity,[7],-77.1%
same,activity,[8],-5.27%
O=C(NCCCc1ccccc1)C1CCC(CNS(=O)(=O)c2cccc3nsnc23)CC1 (stereo not drawn),Potency,[1],9.52 µM (active)
same,Potency,[3],11.5 µM (active)
NC(=O)c1cccc2[nH]c(-c3ccc(C4CCCN4)cc3F)nc12 (stereo not drawn),Potency,[1],10.7 µM (active)
same,Potency,[3],18.3 µM (active)

# Source: PubChem BioAssay (NCATS)
